# Test results taken from PubChem BioAssay AID1851 (National Center for Advancing Translational Sciences (NCATS), 2009).
# Several values for one entry are separate records, joined by “and”; a condition that tells them apart may be missing. Equal values may be shown once. Hit rate of the full screen: of about 16,000 compounds, about 2,600 (16%) were called active. About 20% were inconclusive and are not listed. Only a sample is shown. A number with no mark means an inactive call. Calls come from the whole dose curve; as a rule, active = well fitted curve in the direction sought with a large enough effect; inconclusive = small, poorly fitted or top-dose-only effect, or effect the other way; inactive = no such curve, though single readings can be large or run the other way.
# Biological target: Cytochrome P450 2D6 (Homo sapiens) (UniProt P10635)
# Assay: Cytochrome panel assay with activity outcomes
# Conditions: recombinant CYP, pro-luciferin dealkylation, luminescence, p450-cyp2d6; series mostly up to 57.1 µM; activity, negative = inhibition: at the top concentration
# % is set by controls: 0 for no effect and ±100 for the full control effect.
# Cytochrome P450 2D6 (Homo sapiens), sequence (P10635 whole entry, looked up): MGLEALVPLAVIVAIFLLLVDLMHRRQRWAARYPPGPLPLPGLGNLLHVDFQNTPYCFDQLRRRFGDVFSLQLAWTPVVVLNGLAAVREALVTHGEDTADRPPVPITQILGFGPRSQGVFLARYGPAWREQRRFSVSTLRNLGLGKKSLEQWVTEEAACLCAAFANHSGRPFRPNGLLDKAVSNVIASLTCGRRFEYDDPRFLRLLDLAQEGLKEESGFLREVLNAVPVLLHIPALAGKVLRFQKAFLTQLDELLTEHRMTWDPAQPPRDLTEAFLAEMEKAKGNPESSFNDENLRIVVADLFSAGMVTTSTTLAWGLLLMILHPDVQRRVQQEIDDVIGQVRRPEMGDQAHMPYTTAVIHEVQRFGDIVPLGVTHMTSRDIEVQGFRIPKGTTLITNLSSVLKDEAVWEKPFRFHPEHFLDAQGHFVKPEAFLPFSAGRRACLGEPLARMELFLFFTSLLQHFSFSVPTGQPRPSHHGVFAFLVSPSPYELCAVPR
Compound,"activity, negative = inhibition",AC50
O=C(Nc1cccc(Cl)c1Cl)c1snnc1-c1ccccc1,–,10 µM (active)
COc1ccc2[nH]cc(CCNc3ccnc(-c4ccc(N(C)C)cc4)n3)c2c1,–,10 µM (active)
CCn1c(CC(=O)Nc2ccc(C)cc2)nnc1SCC(=O)NCCc1ccccc1,-19%,–
Cc1noc(COc2ccc(OCc3nc(C)no3)cc2)n1,-22.9%,–
COc1ccc(S(=O)(=O)N(C)CC(=O)NCc2ccco2)cc1,-21.7%,–
O=C1C(Cl)=C(Nc2ccc(S(=O)(=O)Nc3ccccn3)cc2)C(=O)c2ccccc21,–,3.16 µM (active)
CC(=O)c1cc(C)ccc1OC(=O)CCN1C(=O)C2C3c4ccccc4C(c4ccccc43)C2C1=O (centres undefined),-6.66%,–
COc1ccc(CNc2ccnc(-c3ccccc3OC)n2)c(OC)c1,–,3.98 µM (active)
O=C(O)c1cc(N=Nc2ccc([N+](=O)[O-])cc2)ccc1O,-8.54% [at 11.4 µM],–
c1ccc(NCCSc2nc3ccccc3s2)cc1,1.99% [at 11.4 µM],–
N#CC(c1ccccc1F)(c1ncc(C(F)(F)F)cc1Cl)N1CCOCC1 (centres undefined),-15.7%,–
C[N+](C)(N)Cc1csc(-c2ccc(Cl)cc2)n1,-18.9% [at 11.4 µM],–
CCOc1ccc(C(=O)Nc2ccc(Cl)cn2)cc1Cl,–,7.94 µM (active)
O=C(O)[C@@H](O)[C@@H](O)[C@@H](O)[C@@H](O)C(=O)O (tested in a mixture with another compound),-8.07% [at 25.6 µM],–
Nc1ccc2[nH]cc(CCC(=O)O)c2c1,5.9% [at 11.4 µM],–
CC(C)CN(CC#N)CC(C)C,1.21% [at 11.4 µM],–
O=C(NC(N1CCCC1)C(Cl)(Cl)Cl)c1ccccc1 (centres undefined),-26.8%,–
Cc1cc(C)c(C#N)c(SCS(=O)c2ccc(C(C)(C)C)cc2)n1 (centres undefined),3.97%,–
CCC(C(=O)Nc1cccc(C(F)(F)F)c1)c1ccccc1 (centres undefined),-21.5%,–
O=C(O)c1[nH]c2c([N+](=O)[O-])cc([N+](=O)[O-])cc2c1C(=O)O,11.1% [at 11.4 µM],–

Compound,"activity, negative = inhibition",AC50
N#Cc1ccccc1/C=N/Nc1nc(-c2ccccc2)c2cc(Cl)ccc2n1,–,0.178 µM (active)
CS(=O)(=O)Nc1cccc(-c2nc(NCc3cccs3)c3ccccc3n2)c1,–,10 µM (active)
Cc1ccc(-n2c(CCC(=O)O)ccc2-c2cccs2)cc1C,3.62%,–
C=CCN1C(=O)CN=C1Nc1ccccc1,2.01%,–
CNCCCC1c2ccccc2C=Cc2ccccc21,–,15.8 µM (active) and 3.98 µM (active)
Cc1ccc(OC(=O)c2cccc(C(=O)Oc3ccc(C)cn3)n2)nc1,-6.82%,–
O=C(c1cc(C(F)(F)F)cc(C(F)(F)F)c1)N1CCC2(CC1)CN(c1ccccc1)C2,8.07%,–
COc1c(N2CCN(C(=S)Nc3ccc(F)cc3)C(C)C2)c(F)cc2c(=O)c(C(=O)O)cn(C3CC3)c12 (centres undefined),-2.42%,–
O=C(Nc1ccc(N=Nc2ccccc2)cc1)c1ccc(Cl)cc1Cl,8%,–
COc1ccccc1CN(Cc1cc2cc(C)cc(C)c2[nH]c1=O)Cc1nnnn1CC1CCCO1 (centres undefined),-28.2%,–
CCOc1ccc(Cc2nc(C)c(CC(=O)N3CCOCC3)c(=O)[nH]2)cc1,-12.7%,–
CCCCN(C(=O)NC(=O)Nc1ccccc1OCC)S(C)(=O)=O,-22.9%,–
OC[C@@H]1O[C@@H](n2cnc3cncnc32)[C@@H](O)[C@H]1O,-2.03%,–
O=S(=O)(c1ccccc1)N1CCC[C@@]2(CCN(Cc3nccs3)C2)C1,–,2.51 µM (active)
CCC(=O)c1ccc(OCC(O)CN(CCc2ccccc2)Cc2ccccc2)cc1 (centres undefined),–,1 µM (active)
COc1cccc2c1C(=O)c1c(O)c3c(c(O)c1C2=O)C[C@@](O)(C(=O)CO)C[C@H]3O[C@H]1C[C@@H](N)[C@H](O)[C@@H](C)O1.[W],4.97% [at 11.4 µM],–
c1ccc2sc(SCN(C3CCCCC3)C3CCCCC3)nc2c1,–,1.58 µM (active)
O=C(O)c1cccc(SSc2cccc(C(=O)O)c2)c1,-12% [at 11.4 µM],–
Cc1ccc(S(=O)(=O)O/N=C2/CCCc3occc32)cc1,-14.7%,–
COC(=O)C/C=C\[C@H](C)[C@H](CO)NS(=O)(=O)c1ccc(C)cc1,-10.6% [at 11.4 µM],–

Compound,"activity, negative = inhibition",AC50
CCOC(=O)N1CCC(NS(=O)(=O)c2ccc3c(c2)C(C)(C)C(=O)N3C)CC1,27.5%,–
Cc1c(-c2c(C#N)c(N)nc3c2CCCCCC3)cnn1C,-4.87%,–
COc1cccc(Cn2c(=O)cnc3cnc(OC)nc32)c1,-20.5%,–
O=C(N=NC(=O)c1ccc2c(O)n(C3CCCCC3)c(O)c2c1)c1cccnc1,15.3%,–
O=C(Cc1ccc2c(c1)CCCC2)Nc1ccccc1Br,-15.8%,–
CCN(CC)S(=O)(=O)c1ccc(OC)c(NC(=O)CSc2ccccc2)c1,-21.4%,–
CC(C)(Oc1ccc(Cl)cc1)C(=O)Nc1cccnc1,-19.7%,–
Nc1ccc(C(=O)C[C@H](N)C(=O)O)cc1O,-0.576% [at 11.4 µM],–
c1ccc(Cc2nnc(Sc3ccccc3)c3ccccc23)cc1,-66.9%,–
CN(C(=O)CCCOc1ccc2[nH]c(=O)ccc2c1)C1CCCCC1,-4.66%,–
N[C@@H](C(=O)O)[C@H](CC(=O)O)c1ccc(Cl)cc1,–,2.51 µM (active)
CC(=O)OC[C@@H]1O[C@@H](O/N=C2/C[C@@H](O)[C@@H](O)[C@@H]3[C@@H]4C(=O)N([C@@H](C)c5ccccc5)C(=O)[C@H]4CC[C@@H]23)[C@H](OC(C)=O)[C@H](OC(C)=O)[C@@H]1OC(C)=O,-0.595% [at 11.4 µM],–
O=S(=O)(c1ccc(F)cc1)N1CC2CCCN2c2ccc(C(F)(F)F)cc21 (centres undefined),-9.59%,–
Cc1ccc(CS(=O)(=O)Cc2ccc(C(=O)NCC3CCCO3)o2)cc1 (centres undefined),-6.61%,–
COc1ccccc1CN1CCCC2(CCN(S(C)(=O)=O)CC2)C1,–,0.0631 µM (active)
CC(=O)Nc1ccc(S(=O)(=O)NCC2CCC(C(=O)N3CCN(c4ccccn4)CC3)CC2)cc1 (centres undefined),-15.8%,–
Cc1cc(SC(C)C(=O)Nc2c(C)n(C)n(-c3ccccc3)c2=O)nc2ccccc12 (centres undefined),–,inactive
C=CC[C@@H]1C=C[C@@H](O/N=C\C[C@@H]2C=C[C@H](OC(C)=O)[C@H](COC(C)=O)O2)[C@@H](CO)O1,-12% [at 11.4 µM],–
O=C1NC(c2ccccc2)=NC1(NS(=O)(=O)c1ccccc1)C(F)(F)F (centres undefined),1.41%,–
